From PubChem BioAssay
PfM18AAP inh: blocks P. falciparum M18 aspartyl aminopeptidase | recombinant PfM18AAP, H-Glu-NHMec fluorogenic cleavage | AID 1822 | 290,000 tested, 1.2% active | inhibition, % at 7.35 µM;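 active = inhibition above the campaign mean inhibition over all tested compounds plus 3 SD, cut at about 28% in these data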;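 also: 0% = plate median of test compound wells and 100% = 2 mM ZnCl2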
pPAFAH FP inh: inhibitors of human plasma PAF acetylhydrolase (pPAFAH); Q13093; recombinant pPAFAH, FP-rhodamine probe fluorescence polarization; inhibition, % at 3.39 µM; 330,000 tested, 1.5% active; AID 463082;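 active = inhibition above the mean inhibition across the screen plus 3 SD, cut at about 25% in these data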;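 also: inhibitors block binding of the rhodamine activity-based probe so polarization drops; 0% = enzyme with DMSO and 100% = wells lacking pPAFAH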
Target sequence (Q13093 whole entry, looked up): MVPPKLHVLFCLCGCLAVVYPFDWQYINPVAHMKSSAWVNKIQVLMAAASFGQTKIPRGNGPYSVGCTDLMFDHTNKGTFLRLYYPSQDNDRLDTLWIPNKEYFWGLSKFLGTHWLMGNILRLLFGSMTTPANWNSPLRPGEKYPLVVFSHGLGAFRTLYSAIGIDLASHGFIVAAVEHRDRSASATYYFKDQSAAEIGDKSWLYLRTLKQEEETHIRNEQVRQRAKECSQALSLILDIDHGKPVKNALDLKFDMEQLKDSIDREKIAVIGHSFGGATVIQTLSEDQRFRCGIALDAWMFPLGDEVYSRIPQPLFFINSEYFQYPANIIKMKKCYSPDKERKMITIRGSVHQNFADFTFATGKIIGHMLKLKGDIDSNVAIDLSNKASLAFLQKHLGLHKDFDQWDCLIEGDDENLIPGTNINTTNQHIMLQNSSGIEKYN
PAFAH1B3 FP inh: PAFAH1B3 (human) inhibition | 340,000 tested, 0.28% active | Q15102 | recombinant PAFAH1B3, FP-rhodamine probe, fluorescence polarization | inhibition, % at 3.39 µM;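 active = inhibition above the screen-wide average of all tested compounds plus 3 SD, cut at about 25% in these data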;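 also: 0% = enzyme with DMSO only and 100% = wells lacking PAFAH1B3 protein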
DSG3 Ab inh: blocks pemphigus antibody binding to human desmoglein-3 | P32926 | binding (percent of control), % at 10 µM | DSG3-coupled beads, scFv-anti-DSG3-GFP binding, flow cytometry; stronger effect = lower value | 310,000 tested, 0.48% active;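 active = binding more than 3 SD below its plate's average and above zero; inconclusive = below that plate limit but binding exactly zero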;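 also: hits lower antibody fragment binding to DSG3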
PAFAH2 FP inh: PAFAH2 (human) inhibition | Q99487 | recombinant PAFAH2, FP-rhodamine activity probe, fluorescence polarization | inhibition, % at 3.39 µM | 340,000 tested, 0.99% active | AID 492956;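 active = inhibition above the mean over all tested compounds plus 3 SD, cut at about 30% in these data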;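 also: inhibitors block probe labeling of enzyme so polarization drops; 0% = enzyme with DMSO and 100% = wells lacking PAFAH2 protein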
PAFAH1B2 inh: inhibitors of human PAFAH1B2. recombinant PAFAH1B2, FP-rhodamine activity probe, fluorescence polarization. inhibition, % at 3.39 µM. 340,000 tested, 1.2% active. AID 492953;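 active = inhibition above the mean of all tested compounds plus 3 SD, cut at about 24% in these data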;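 also: 0% = enzyme with DMSO and 100% = wells lacking PAFAH1B2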
Target sequence (P68402 whole entry, looked up): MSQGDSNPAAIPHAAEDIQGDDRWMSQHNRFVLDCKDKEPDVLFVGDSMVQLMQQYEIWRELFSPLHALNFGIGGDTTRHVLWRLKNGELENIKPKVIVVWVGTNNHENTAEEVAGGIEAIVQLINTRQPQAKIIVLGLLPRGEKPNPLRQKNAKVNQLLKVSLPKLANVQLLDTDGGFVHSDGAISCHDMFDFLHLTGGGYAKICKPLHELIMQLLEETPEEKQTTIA
Active calls of the source: *; ? = inconclusive; . = not tested or not shown. The list is not random: actives were taken first. Their share in the collection is about 3.8%.

SMILES	PfM18AAP inh	pPAFAH FP inh	PAFAH1B3 FP inh	DSG3 Ab inh	PAFAH2 FP inh	PAFAH1B2 inh
OC(COCc1ccc(Cl)cc1)CN1CCN(c2ccccn2)CC1 (stereo unspecified)	1.8	2.4	3.9	105.8	-1.6	-0.8
O=c1c2c([N+](=O)[O-])cc([N+](=O)[O-])cc2sn1-c1ccc(Br)cc1	25.4	16.6	1.8	-121.2*	3.1	0.3
COC(=O)c1sccc1NC(=O)CSc1ccc(Cl)cc1	-5.2	8.0	-12.3	103.2	-6.0	29.2*
CC(C)(C)N(Cc1ccccc1)C(=O)CCc1ccccc1	1.5	2.8	-6.7	84.9	-2.6	6.0
O=C(COC(=O)COc1ccccc1)NCCC1=CCCCC1	.	8.2	6.1	96.9	2.7	18.5
Cc1nnc(SCC(=O)Nc2ccc(C(N)=O)cc2)n1-c1ccccc1	5.4	0.2	6.7	97.8	2.6	1.0
N#CC(OC(=O)c1ccccc1)c1ccccc1 (stereo unspecified)	.	.	3.7	106.3	3.6	18.4
CCOc1cc(/C=N/N=C2/NC(=O)C(CC(=O)O)S2)ccc1OCc1ccc(Cl)cc1Cl (stereo unspecified)	1.6	26.4*	7.5	92.8	16.5	8.7
O=C(NC1CSC/C1=N\O)c1ccccc1 (stereo unspecified)	-0.7	1.6	5.9	81.7*	3.8	5.6
Cc1nc(C)c(C(=O)Nc2cccc(C)c2C)s1	2.6	1.4	15.2	102.3	3.7	4.1
CCOC(=O)N1CCC(NC(=O)c2ccc3c(c2)sc2nc(-c4cccc(OC)c4)cn23)CC1	29.6*	.	.	.	.	.
C/C(=N\NC(=S)Nc1cc(S(=O)(=O)N2CCOCC2)ccc1Cl)c1ccccc1F	21.6	18.8	6.4	97.4	-0.2	1.9
COc1ccc(NC(=O)CC2Nc3cc(C)c(C)cc3NC2=O)c([N+](=O)[O-])c1 (stereo unspecified)	3.0	25.5*	-5.2	84.2	-1.1	7.3
Cc1ccc(NC(=O)CSC2=Nc3ccccc3C3CC=NN23)c(C)c1 (stereo unspecified)	19.1	-3.5	-6.9	102.0	-6.8	-1.4
Cc1c(N=C2NN=C(c3ccc(Cl)cc3)CS2)c(=O)n(-c2ccccc2)n1C	5.2	-0.1	6.7	102.2	12.0	4.5
COc1ccc(CN(CC2CCC(C(=O)O)CC2)C(=S)Nc2cccc(C)c2)cc1 (stereo unspecified)	-2.1	-1.4	7.8	100.1	3.4	4.6
O=C(Nc1cccc([N+](=O)[O-])c1)c1cc2ccccc2cc1O	3.1	33.9*	0.7	82.5	-3.6	3.2
NC(=O)c1sc2nc(N3CCOCC3)c3c(c2c1N)CCCC3	-34.3	2.9	4.5	105.3	-4.7	4.2
O=C(O)c1ccccc1N=Nc1c(O)[nH]c2ccc([N+](=O)[O-])cc12	1.1	20.6	17.8	106.2	36.9*	8.6
O=C(c1cc([N+](=O)[O-])ccc1N1CCOCC1)N1CCN(S(=O)(=O)c2cc(Cl)ccc2Cl)CC1	.	0.4	-1.5	98.6	7.4	-1.8
Cc1cc(Oc2ccccc2F)nc(NCc2ccccc2)n1	1.6	.	-0.6	-3.2*	3.8	4.6
COC(=O)c1cc(NC(=O)Cc2cccs2)cc(C(=O)OC)c1	-0.9	26.4*	11.3	100.2	8.9	5.3
O=C(c1cc([N+](=O)[O-])ccc1N1CCN(S(=O)(=O)c2ccc(Cl)c(Cl)c2)CC1)N1CCOCC1	-7.5	1.0	-2.9	105.4	5.1	37.3*
O=C(COC(=O)C1=Cc2ccccc2OC1)NCc1ccco1	2.1	4.3	-4.5	97.5	20.0	-7.5
CCN(C(=O)CSc1nc2ccccc2n1CC(C)C)c1c(N)n(Cc2ccccc2)c(=O)[nH]c1=O	.	.	15.6	96.2	2.9	0.3
SMILES	PfM18AAP inh	pPAFAH FP inh	PAFAH1B3 FP inh	DSG3 Ab inh	PAFAH2 FP inh	PAFAH1B2 inh
CCc1ccc(/C=C2\Oc3cc(OS(C)(=O)=O)ccc3C2=O)cc1	-4.1	6.6	1.7	92.6	1.0	1.6
CCOC(=O)N1CCN(C(=O)CN2C(=O)NC(c3ccccc3)(c3ccccc3)C2=O)CC1	0.3	0.4	3.1	97.3	0.2	2.7
CCC(C)C(=O)Nc1nc(C)c(-c2csc(Nc3cc(OC)ccc3OC)n2)s1 (stereo unspecified)	8.1	31.8*	16.0	110.0	-5.3	12.1
CCNC(=S)N/N=C/c1cn(Cc2ccc(F)cc2)c2ccccc12	-6.2	10.9	24.2	101.4	4.0	4.0
O=C1c2ccccc2-c2n[nH]c(=O)c3ccc(N4CCCCC4)c1c23	1.8	32.6*	9.8	100.2	12.9	8.2
Cc1ccccc1C(=O)Nc1ccc(O)cc1C(=O)O	0.5	-2.4	6.9	102.4	-6.7	-1.6
COc1ccc(Nc2ncnc3c2cnn3-c2cccc(C)c2)cc1OC	.	.	5.0	34.2*	-4.3	-0.6
O=C(Cc1cccc2ccccc12)Nc1ccc(O)cc1C(=O)O	2.8	4.6	4.9	95.2	24.9	7.8
CN(C)S(=O)(=O)n1cc(/C=C(\NC(=O)c2ccccc2F)C(=O)N2CCOCC2)c2ccccc21	1.6	3.1	1.6	17.8*	7.4	8.7
CCN(CC(=O)Nc1ccc(NC(C)=O)cc1)C(=O)CCCc1c[nH]c2ccccc12	.	1.4	-1.6	.	1.8	-2.2
CCOc1ccc(OC(=O)NC(c2ccccc2)C(Cl)(Cl)Cl)cc1 (stereo unspecified)	2.4	0.8	2.0	107.5	4.7	25.8*
C[C@H](O)C#Cc1cnc2c(c1)C(=O)N([C@H](C)CO)C[C@@H](C)[C@@H](CN(C)Cc1ccc(-c3ccccc3)cc1)O2	.	.	.	106.7	.	.
COc1ccc(-c2csc(NC(=O)Nc3ccccc3)n2)cc1	-1.8	8.7	5.1	86.5	7.5	6.8
Cc1nc(NC(=O)CN2CCN(c3cccc(Cl)c3)CC2)sc1C(=O)N(C)C	1.8	5.8	0.7	113.8	2.4	-4.5
COc1ccc(/C=N/NC(=O)c2ccccc2O)cc1Cn1cc([N+](=O)[O-])cn1	4.6	2.8	6.1	87.2	0.9	-3.9
NS(=O)(=O)c1ccc(NC(=O)c2cc(-c3cc(Cl)ccc3O)n[nH]2)cc1	8.3	.	7.4	107.1	-6.2	-2.1
O=C(Nc1nnc(CCc2ccccc2)s1)c1cccc(F)c1	1.3	-2.7	12.3	121.8	10.4	24.6*
Cc1cc(/C=N/n2c(COc3ccccc3)nc3ccccc3c2=O)c(O)c([N+](=O)[O-])c1	1.0	30.6*	16.3	78.6	-7.3	7.8
O=c1cc(-c2ccc(O)cc2)oc2c([C@@H]3O[C@H](CO)[C@@H](O)[C@H](O)[C@H]3O)c(O)c([C@@H]3O[C@H](CO)[C@@H](O)[C@H](O)[C@H]3O)c(O)c12	12.6	5.7	10.4	101.5	2.5	4.3
O=[N+]([O-])c1cc(-c2cnc3ccccc3n2)ccc1Oc1ccc(Br)cc1	1.7	4.6	2.2	97.9	-6.9	54.1*
CN1C(=O)CS(=O)c2ccc(C(=O)NCCC3=CCCCC3)cc21 (stereo unspecified)	29.5*	5.1	0.7	108.0	-3.8	0.9
